Source: PubChem BioAssay
FLuc counter = firefly luciferase modulation, counter-screen for miR-21 project; P08659; purified FLuc, Km substrates, luminescence inhibition; Potency, µM (top dose mostly 57.5 µM), inactives show at the highest dose activity change, negative = inhibition, hits mostly inhibitors; 6.9% of 360,000 active;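 further: plate controls were vehicle for no effect and reference inhibitor for full effect; nearly all actives have a fitted effect of over 55% in size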
Target sequence (P08659 whole entry, looked up): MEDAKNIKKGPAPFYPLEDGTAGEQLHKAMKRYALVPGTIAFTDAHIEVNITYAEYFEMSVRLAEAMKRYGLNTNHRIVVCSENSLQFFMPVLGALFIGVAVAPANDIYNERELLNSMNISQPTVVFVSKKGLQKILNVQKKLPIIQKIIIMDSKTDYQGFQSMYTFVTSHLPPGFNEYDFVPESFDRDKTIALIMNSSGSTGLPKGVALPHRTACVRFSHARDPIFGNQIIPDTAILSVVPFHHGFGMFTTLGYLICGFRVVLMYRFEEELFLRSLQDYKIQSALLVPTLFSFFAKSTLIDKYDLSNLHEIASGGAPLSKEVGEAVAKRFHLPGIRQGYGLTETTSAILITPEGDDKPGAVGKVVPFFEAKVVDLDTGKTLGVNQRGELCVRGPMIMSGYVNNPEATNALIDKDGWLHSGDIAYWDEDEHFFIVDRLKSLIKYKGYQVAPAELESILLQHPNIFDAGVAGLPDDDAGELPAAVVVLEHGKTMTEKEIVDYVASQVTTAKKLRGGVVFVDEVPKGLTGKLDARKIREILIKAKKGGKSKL
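Purified P. pyralis luciferase (10nM final) with 10uM D-luciferin and 10uM ATP (Km levels) in 50mM Tris acetate pH 7.5, 10mM Mg acetate, 0.01% Tween-20, 0.05% BSA; qHTS 6-point titration, ~60 µM downward; luminescence read.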
SMN2 splice enh = increases expression of the SMN2 splice variant. 2.8% of 210,000 active. AID 1458. HEK293 SMN2-luciferase splicing reporter, luminescence, 30-36 h. Potency, µM (highest dose often 46.1 µM), inactives show at the highest dose activity change, positive = activation, usual class: activators; further: % of control where 0% means no effect; nearly all actives have a fitted effect of over 55% in size
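HEK293 cells carry an SMN2 […]–luciferase reporter in which exon 7 inclusion puts luciferase in frame. Cells were plated 10-12 h before compound addition, then incubated 30-36 h at 37C. ONE-Glo luminescence was read; sodium butyrate at 4.5 mM final served as control.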
Rab9 promoter act = Rab9 promoter activation; Huh7 Rab9 promoter-luciferase reporter, luminescence, 24 h; Potency, µM (top dose mostly 9.22 µM), for the others: top-dose activation, negative = inhibition, usual class: activators; 2.8% of 320,000 active; AID 485297; further: % of control where 0% means no effect; nearly all actives have a fitted effect of over 60% in size
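Measured in stably transfected Huh7 cells bearing a Rab9 promoter–luciferase construct: 24 h compound treatment at 37 °C, followed by luminescence detection.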
ELG1 DNA repair = blocks ELG1-dependent DNA repair in HEK293T cells. HEK293T ELG1-luciferase reporter, luminescence, 16 h; DNA damage induced by 5-fluorouridine. AID 504467. 2.3% of 330,000 active. Potency, µM (highest dose often 46.1 µM), for inactives: at the highest dose activity change, negative = inhibition, most hits filed as inhibitors; further: on the % scale 0 is the no-effect control and ±100 the full control effect; nearly all actives have a fitted effect of over 55% in size
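Luminescence from the luciferase reporter, measured 30 min after ONE-Glo reagent at room temperature, was the read-out. Beforehand, 2,000 cells per well were exposed for 16 hr at 37 °C to 5-fluorouridine together with compound or vehicle.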
ELG1 genotox = inducers of genotoxicity in HEK293T ELG1-luciferase cells | Potency, µM (titrated, usually from 46 µM), inactives show at the top dose activity change, positive = activation, most hits filed as activators | HEK293T ELG1-luciferase reporter, luminescence, 16 h | AID 504466 | 1.3% of 330,000 active; further: % of control where 0% means no effect; nearly all actives have a fitted effect of over 60% in size
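Luminescence read-out: rising ELG1-luciferase signal, reflecting elevated ELG1 protein under genetic stress, flags genotoxic compounds. Cells were treated for 16 hr at 37 °C before ONE-Glo detection.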
NPC1 promoter act = activators of NPC1 promoter | AID 485313 | Potency, µM (highest dose often 9.22 µM), for inactives: top-dose activation, hits mostly activators | Huh7 NPC1 promoter luciferase reporter, 24 h | 2.4% of 320,000 active; further: % of control where 0% means no effect; nearly all actives have a fitted effect of over 60% in size
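Cells: Huh7 expressing luciferase under the NPC1 promoter, 1500/well. Seeded 2 h, compound added, incubated 24 h at 37 °C. Luciferase reagent, 10 min ambient, then luminescence.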
Starred values were filed as active, the others as inactive; [ ] = dose if it differs, or a comment. Shown are actives, neighbours in structure and some others; about 9.4% of the full set was active somewhere. The call rests on the fitted dose curve; in most records, active means well fitted curve in the direction sought with a large enough effect; inconclusive means small, poorly fitted or top-dose-only effect, or another doubt; inactive means no such curve, though single readings can be large; an effect the other way counts as inactive or inconclusive. Potency means the concentration at half of the fitted maximal effect.

`CSCCC(NC(=O)c1ccc(Cl)cc1Cl)C(=O)NNC(=O)c1ccncc1` (stereo not given) gave FLuc counter 15µM*, Rab9 promoter act -6%, ELG1 DNA repair 3%, ELG1 genotox 1% and NPC1 promoter act -3%.
For O=C(NCC1CCCO1)c1ccc2c(=O)n(CC3CCCO3)c(=S)[nH]c2c1 (stereo not given) the results were FLuc counter 1%, SMN2 splice enh -16%, Rab9 promoter act -2%, ELG1 DNA repair -23%, ELG1 genotox -8% and NPC1 promoter act 0%.
Screening CC(C)c1ccc(NC(=O)CCNS(=O)(=O)c2ccc3c(c2)oc(=O)n3C)cc1 returned FLuc counter -1% and SMN2 splice enh 2%.
O=C(NCC1CCCO1)c1ccc2c3n(nc2c1)-c1ccccc1CO3 (stereo not given) was read as FLuc counter 4.8µM*, Rab9 promoter act 1.1µM*, ELG1 DNA repair inconclusive, ELG1 genotox inconclusive and NPC1 promoter act 1µM*.
Screening COC(=O)c1ccc(C(=O)Nc2ccc3nc(-c4ccncc4)[nH]c3c2)cc1 returned FLuc counter -5%, Rab9 promoter act -5%, ELG1 DNA repair -14%, ELG1 genotox -1% and NPC1 promoter act -6%.
`O=C(Nc1cccc(O)c1)c1cc(-c2ccccc2F)no1` gave FLuc counter 1%.
Screening CCOc1ccc(NC(=O)c2oc3ccccc3c2NC(=O)Cc2cccs2)cc1 returned FLuc counter 2% and SMN2 splice enh -7%.
Screening Cc1c(/C=C/C(=O)c2ccccc2O)cnn1C returned FLuc counter 1.3µM*, SMN2 splice enh 16µM*, Rab9 promoter act 2.5µM*, ELG1 DNA repair inconclusive, ELG1 genotox inconclusive and NPC1 promoter act 3.5µM*.
C[C@@H](N=C(N)N)C(=O)O was read as SMN2 splice enh -6%[9.22 µM].
For Brc1ccc2nc(-c3cccs3)c(NCC3CCCO3)n2c1 (stereo not given) the results were FLuc counter 12µM*, Rab9 promoter act 27%, ELG1 DNA repair inconclusive, ELG1 genotox -8% and NPC1 promoter act inconclusive.
`COc1ccccc1N/N=C/c1c(CO)cnc(C)c1O` gave FLuc counter 13µM*, SMN2 splice enh -12%, Rab9 promoter act -6%, ELG1 DNA repair 11%, ELG1 genotox 8% and NPC1 promoter act -3%.
`CC(=O)Nc1ccc(NC(=O)C(C)OC(=O)c2ccccc2NS(=O)(=O)c2cccs2)cc1` (stereo not given) gave FLuc counter 4%, Rab9 promoter act -4%, ELG1 DNA repair -9%, ELG1 genotox 0% and NPC1 promoter act -5%.
For CCCC(=O)Nc1nc2ccc(NC(=O)c3ccccc3F)cc2s1 the results were FLuc counter -22%, Rab9 promoter act -12%, ELG1 DNA repair -4%, ELG1 genotox -2% and NPC1 promoter act -30%.
`CCOC(=O)c1ccc(NC(=O)Nc2cccc(C)n2)cc1` gave FLuc counter 1%, SMN2 splice enh 6%, Rab9 promoter act 5%, ELG1 DNA repair -1%, ELG1 genotox inconclusive and NPC1 promoter act 10%.
For Cc1ccc(-c2cn(-c3ccccc3F)c(=S)[nH]2)cc1 the results were FLuc counter inconclusive, Rab9 promoter act 3.2µM*, ELG1 DNA repair inconclusive, ELG1 genotox 15% and NPC1 promoter act inconclusive.
COc1ccc(S(=O)(=O)Nc2cccc(-c3ccc(N4CCC(C)CC4)nn3)c2)c(OC)c1 was read as FLuc counter 2.7µM*.
Clc1ccccc1Nc1nnc(-c2ccncc2)s1 was read as FLuc counter 0.95µM*, SMN2 splice enh 3.2µM*, Rab9 promoter act 0.45µM*, ELG1 DNA repair inconclusive, ELG1 genotox inconclusive and NPC1 promoter act 0.56µM*.
CCn1nc(C)c2c(-c3ccccc3)cc(=O)n(C(C)C(=O)NCCc3ccc(Cl)cc3)c21 (stereo not given) was read as FLuc counter 0%.
COc1ccc(/C=N/NC(=O)c2cccc(NC(=O)c3ccc(Cl)cc3)c2)c(OC)c1 was read as FLuc counter 2.7µM*, SMN2 splice enh inconclusive, Rab9 promoter act inconclusive, ELG1 DNA repair inconclusive, ELG1 genotox 3% and NPC1 promoter act 24%.
`Cc1c(/C(O)=C2/C(=O)C(=O)N(CCN3CCOCC3)C2c2ccccn2)cnn1-c1ccccc1` (stereo not given) gave FLuc counter 17µM*, SMN2 splice enh -27%, Rab9 promoter act -17%, ELG1 DNA repair inconclusive, ELG1 genotox inconclusive and NPC1 promoter act -10%.
COc1ccc(/C=C/C(=O)c2ccc(NC(=O)c3cccs3)cc2)cc1OC was read as FLuc counter 13µM*, SMN2 splice enh 16µM*, Rab9 promoter act inconclusive, ELG1 DNA repair inconclusive, ELG1 genotox inconclusive and NPC1 promoter act inconclusive.
COc1ccc(C(=O)N/C(N)=N/c2nc3ccccc3o2)cc1 was read as FLuc counter -8%, SMN2 splice enh -23%, Rab9 promoter act 20%, ELG1 DNA repair inconclusive, ELG1 genotox 3% and NPC1 promoter act 23%.
Screening Cc1ccc(NC(=O)c2cccc(NC(=O)CCC(=O)O)c2)cc1C returned FLuc counter 8.5µM*, SMN2 splice enh -5%, Rab9 promoter act 5%, ELG1 DNA repair -4%, ELG1 genotox 3% and NPC1 promoter act -3%.
Cc1ccc(NC(=S)NNC(=O)c2nn(C)c(C)c2Cl)cc1 was read as FLuc counter -2%, SMN2 splice enh inconclusive, Rab9 promoter act 3.2µM*, ELG1 DNA repair inconclusive, ELG1 genotox 16% and NPC1 promoter act inconclusive.
For COc1cc(C(=O)Nc2cccc(C)c2C)c(Br)c(OC)c1OC the results were FLuc counter -2%, SMN2 splice enh 0%, Rab9 promoter act -10%, ELG1 DNA repair -12%, ELG1 genotox -7% and NPC1 promoter act -5%.
O=C(O)CCc1nc(-c2cccs2)no1 was read as FLuc counter 2%, SMN2 splice enh -6%, Rab9 promoter act -1%, ELG1 DNA repair 1%, ELG1 genotox -1% and NPC1 promoter act -6%.
COc1ccc(-c2nc3ccccc3[nH]2)cc1 was read as FLuc counter 0.67µM*, SMN2 splice enh 2.5µM*, Rab9 promoter act 0.63µM*, ELG1 DNA repair inconclusive, ELG1 genotox 0.52µM* and NPC1 promoter act 0.5µM*.
COC(=O)Nc1ccc2c(c1)ncn2C1CCCCC1 was read as FLuc counter 17µM*, SMN2 splice enh 1%, Rab9 promoter act 0%, ELG1 DNA repair inconclusive, ELG1 genotox 12% and NPC1 promoter act 16%.
CCOC(=O)C1CCCN(C(=O)c2ccc3c(c2)N(C)C(=O)/C(=C/c2ccccc2Cl)S3)C1 (stereo not given) was read as FLuc counter -12%, Rab9 promoter act -5%, ELG1 DNA repair 15µM*, ELG1 genotox -10% and NPC1 promoter act -6%.
`COC(=O)c1[nH]c2ccccc2c1NC(=O)CN1CCN(C(=O)c2ccco2)CC1` gave FLuc counter 2%, SMN2 splice enh -11%, Rab9 promoter act 2%, ELG1 DNA repair 21µM*, ELG1 genotox -5% and NPC1 promoter act 8%.
For CCN(CC)CCNC(=O)c1ccc(-n2c(-c3ccccc3)cc3c2CCCC3)cc1 the results were FLuc counter -10%.
